PubChem BioAssay AID1159580 (chemical genetic matrix, 2015)
Out of some 5,500 compounds screened, about 2,000 (36%) were called active. Not shown: some 18% with an inconclusive outcome. Rule as the data show it: active = normalized growth mostly below about 0.91 (no sharp cut-off); inconclusive = no clear call, values can overlap the other calls; inactive = mostly above about 0.92. This is one part of the list.

Experiment: chemical genetic growth profiling, strain panel (AID 1159580);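 also: tested at 20 µM; growth read once vehicle control cultures reached saturation at 30 °C; 1 = growth at the plate median or of vehicle wells; lower values mean less growth of the strain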
Details: growth OD

Measured: normalized growth

CC(=O)N=c1sc(S(N)(=O)=O)nn1C
inactive: S. cerevisiae deletion strains, locus YJR075W, strain HOC1, active compounds read low 1 | S. cerevisiae deletion strains, locus YKL009W, strain mrt4, active compounds read low 1 | S. cerevisiae deletion strains, locus YKL068W, active compounds read low 1 | S. cerevisiae deletion strains, locus YKL085W, strain MDH1 (second series), active compounds read low 1.01 | S. cerevisiae deletion strains, locus YKL085W, strain MDH1, active compounds read low 1.01 | S. cerevisiae deletion strains, locus YKL160W, strain elf1, active compounds read low 1.01 | S. cerevisiae deletion strains, locus YKL190W, strain CNB1, active compounds read low 1.01 | S. cerevisiae deletion strains, locus YKR001C, strain vps1, active compounds read low 0.998 | S. cerevisiae deletion strains, locus YKR026C, strain gcn3, active compounds read low 1.01 | S. cerevisiae deletion strains, locus YKR091W, strain srl3, active compounds read low 1 | S. cerevisiae deletion strains, locus YLL001W, strain dnm1, active compounds read low 1.01 | S. cerevisiae deletion strains, locus YLL026W, active compounds read low 1.01 | S. cerevisiae deletion strains, locus YLL041C, strain sdh2, active compounds read low 1.01 | S. cerevisiae deletion strains, locus YLR027C, strain aat2, active compounds read low 1.01 | S. cerevisiae deletion strains, locus YLR039C, strain RIC1, active compounds read low 1.02 | S. cerevisiae deletion strains, locus YLR058C, strain SHM2, active compounds read low 1.01 | S. cerevisiae deletion strains, locus YLR102C, strain apc9, active compounds read low 1 | S. cerevisiae deletion strains, locus YLR113W, strain HOG1, active compounds read low 1.07 | S. cerevisiae deletion strains, locus YLR221C, strain rsa3, active compounds read low 1 | S. cerevisiae deletion strains, locus YLR258W, strain gsy2, active compounds read low 1.01 | S. cerevisiae deletion strains, locus YLR262C, strain YPT6 (second series), active compounds read low 1.02 | S. cerevisiae deletion strains, locus YLR262C, strain YPT6, active compounds read low 1.04 | S. cerevisiae deletion strains, locus YLR268W, strain sec22, active compounds read low 1 | S. cerevisiae deletion strains, locus YLR320W, strain mms22, active compounds read low 1.04 | S. cerevisiae deletion strains, locus YLR330W, strain CHS5, active compounds read low 1.01 | S. cerevisiae deletion strains, locus YLR342W, strain FKS1 (second series), active compounds read low 1.08 | S. cerevisiae deletion strains, locus YLR342W, strain FKS1, active compounds read low 1.02 | S. cerevisiae deletion strains, locus YLR357W, strain rsc2, active compounds read low 1.03 | S. cerevisiae deletion strains, locus YLR370C, strain arc18, active compounds read low 1.01 | S. cerevisiae deletion strains, locus YLR371W, strain rom2, active compounds read low 1.02 | S. cerevisiae deletion strains, locus YLR384C, strain iki3, active compounds read low 1 | S. cerevisiae deletion strains, locus YLR418C, strain cdc73, active compounds read low 1.04 | S. cerevisiae deletion strains, locus YML016C, strain PPZ1, active compounds read low 1.01 | S. cerevisiae deletion strains, locus YML032C, strain rad52, active compounds read low 0.993 | S. cerevisiae deletion strains, locus YML120C, strain ndi1, active compounds read low 1 | S. cerevisiae deletion strains, locus YML124C, strain tub3, active compounds read low 1.01 | S. cerevisiae deletion strains, locus YMR058W, strain fet3, active compounds read low 1.01 | S. cerevisiae deletion strains, locus YMR078C, strain ctf18, active compounds read low 1.01 | S. cerevisiae deletion strains, locus YMR125W, strain sto1, active compounds read low 1.01 | S. cerevisiae deletion strains, locus YMR129W, active compounds read low 1.01 | S. cerevisiae deletion strains, locus YMR205C, strain PFK2, active compounds read low 1.01 | S. cerevisiae deletion strains, locus YMR223W, strain ubp8, active compounds read low 1.03 | S. cerevisiae deletion strains, locus YMR231W, strain pep5, active compounds read low 1.01 | S. cerevisiae deletion strains, locus YMR307W, strain GAS1, active compounds read low 1.03 | S. cerevisiae deletion strains, locus YNL067W, strain RPL9B, active compounds read low 0.988 | S. cerevisiae deletion strains, locus YNL071W, strain lat1, active compounds read low 1.01 | S. cerevisiae deletion strains, locus YNL128W, strain TEP1, active compounds read low 1.04 | S. cerevisiae deletion strains, locus YNL153C, strain GIM3, active compounds read low 0.979 | S. cerevisiae deletion strains, locus YNL183C, strain NPR1, active compounds read low 0.984 | S. cerevisiae deletion strains, locus YNL209W, strain ssb2, active compounds read low 1.01 | S. cerevisiae deletion strains, locus YNL233W, strain BNI4, active compounds read low 0.967 | S. cerevisiae deletion strains, locus YNL248C, strain rpa49, active compounds read low 1.02 | S. cerevisiae deletion strains, locus YNL250W, strain rad50, active compounds read low 1.04 | S. cerevisiae deletion strains, locus YNL271C, strain bni1, active compounds read low 1 | S. cerevisiae deletion strains, locus YNL298W, strain CLA4, active compounds read low 1.01 | S. cerevisiae deletion strains, locus YNL307C, strain MCK1, active compounds read low 1.02 | S. cerevisiae deletion strains, locus YNL322C, strain KRE1 (second series), active compounds read low 1.01 | S. cerevisiae deletion strains, locus YNR049C, strain mso1, active compounds read low 1.01 | S. cerevisiae deletion strains, locus YNR052C, strain pop2, active compounds read low 1.02 | S. cerevisiae deletion strains, locus YOL006C, strain TOP1, active compounds read low 0.974 | S. cerevisiae deletion strains, locus YOL012C, strain htz1 1.13 | S. cerevisiae deletion strains, locus YOL147C, strain pex11, active compounds read low 1.01 | S. cerevisiae deletion strains, locus YOR001W, strain rrp6, active compounds read low 1.01 | S. cerevisiae deletion strains, locus YOR061W, strain CKA2, active compounds read low 1.01 | S. cerevisiae deletion strains, locus YOR069W, strain VPS5, active compounds read low 1.01 | S. cerevisiae deletion strains, locus YOR070C, strain gyp1, active compounds read low 1.02 | S. cerevisiae deletion strains, locus YOR080W, strain dia2, active compounds read low 1.02 | S. cerevisiae deletion strains, locus YOR083W, strain WHI5, active compounds read low 1.01 | S. cerevisiae deletion strains, locus YOR106W, strain vam3, active compounds read low 1.01 | S. cerevisiae deletion strains, locus YOR136W, strain idh2, active compounds read low 0.997 | S. cerevisiae deletion strains, locus YOR144C, strain elg1, active compounds read low 0.997 | S. cerevisiae deletion strains, locus YOR184W, strain ser1, active compounds read low 1.02 | S. cerevisiae deletion strains, locus YOR231W, strain MKK1, active compounds read low 1.08 | S. cerevisiae deletion strains, locus YOR265W, strain rbl2, active compounds read low 1.01 | S. cerevisiae deletion strains, locus YOR270C, strain vph1, active compounds read low 1.02 | S. cerevisiae deletion strains, locus YOR290C, strain snf2, active compounds read low 1.03 | S. cerevisiae deletion strains, locus YOR316C, strain cot1, active compounds read low 1 | S. cerevisiae deletion strains, locus YPL051W, strain arl3, active compounds read low 1.01 | S. cerevisiae deletion strains, locus YPL055C, strain LGE1, active compounds read low 0.939 | S. cerevisiae deletion strains, locus YPL078C, strain atp4, active compounds read low 1.01 | S. cerevisiae deletion strains, locus YPL106C, strain sse1, active compounds read low 1.03 | S. cerevisiae deletion strains, locus YPL240C, strain hsp82, active compounds read low 1.01 | S. cerevisiae deletion strains, locus YPL241C, strain CIN2, active compounds read low 1.01 | S. cerevisiae deletion strains, locus YPL256C, strain CLN2, active compounds read low 1.08 | S. cerevisiae deletion strains, locus YPR119W, strain clb2, active compounds read low 1 | S. cerevisiae deletion strains, locus YPR141C, strain kar3, active compounds read low 1.01 | S. cerevisiae deletion strains, locus YPR163C, strain tif3, active compounds read low 1.01 | S. cerevisiae deletion strains, locus YPR167C, strain met16, active compounds read low 1 | S. cerevisiae deletion strains, strain wtn01, active compounds read low 1 | S. cerevisiae strains, strain wild type, active compounds read low 1
